In ChEMBL document CHEMBL4513135, “CO-ADD screening of IQOG CSIS (Spain) compounds” one finds Inhibition data, which are given here for 39 molecules.

Several values for one entry are separate records, joined by “and”; a condition that tells them apart may be missing. Identical values can stand only once. Entries with a potency or affinity are not part of this list.

One assay deals with Klebsiella pneumoniae. The settings on record: Concentration 32 ug.mL-1, ASSAY_TEST Inhibition of Bacterial Growth, detection method Absorption (OD600), MEDIA CAMHB, plate type 384well, NBS, CORNING #3640, time 18 hr.
The test system of the next assay is Candida albicans. The settings on record: 32 ug/mL.
Another assay deals with Cryptococcus neoformans. The settings on record: Concentration 32 ug.mL-1, ASSAY_TEST Inhibition of Fungal Growth, detection method Resazurin, Absorption (OD600-OD570), plate type 384well, NBS, CORNING #3640. For orientation: The colour change of resazurin is a common sign of viable cells or microbes.

For orientation: Inhibition means the relative decrease from the control value, in per cent. Regarding `CNCc1cn(C)c2ccc(OC)cc12.Cl`, the results for the Inhibition with Klebsiella pneumoniae, in the assay with Candida albicans and in the assay with Cryptococcus neoformans were 11.42%, 1.37% and -1.31%, respectively.

Regarding `COc1ccc2c(c1)cc(C[N+](C)(C)C)n2C.[I-]`, the results for the Inhibition in the assay on Klebsiella pneumoniae, with Candida albicans and in the assay with Cryptococcus neoformans were 16.42%, 1% and -0.09%, respectively.

Consider `Cc1ccc(S(=O)(=O)N2[C@H]3CC[C@@H]2CC3)cc1`, for which the Inhibition was 13.85% in the assay on Klebsiella pneumoniae, 3.38% in the assay with Candida albicans and -10.99% with Cryptococcus neoformans.

Turning to `Cc1ccc(C=C(C#N)C#N)cc1`, the results for the Inhibition with Klebsiella pneumoniae, in the assay on Candida albicans and in the assay with Cryptococcus neoformans were 9.23%, 0.34% and -5.46%, respectively.

For the molecule `CCOC(=O)c1cc2cc(OC(=O)NC3CCN(Cc4ccccc4)CC3)ccc2[nH]1`, the values for the Inhibition with Klebsiella pneumoniae, in the assay with Candida albicans and in the assay with Cryptococcus neoformans were 1.99%, 0.56% and -41.14%, respectively.

As to `O=C(N1[C@H]2CC[C@@H]1C(c1nnn[nH]1)C2)C(F)(F)F` (some centres not stated), the Inhibition in the assay on Klebsiella pneumoniae was 13.67%; with Candida albicans, 1.81%; in the assay with Cryptococcus neoformans it was -32.17%.

`NNCCCc1c[nH]c2ccccc12.O=C(O)/C=C/C(=O)O`: the figures for the Inhibition in the assay on Klebsiella pneumoniae, in the assay on Candida albicans and with Cryptococcus neoformans were 10.99%, 1.63% and 4.26%, respectively.

As for `CCOC(=O)C1=C(C)NC(=O)CC1c1ccccc1` (configuration not stated), the Inhibition with Klebsiella pneumoniae was 18.92%; in the assay on Candida albicans, 2.43%; in the assay with Cryptococcus neoformans it was -58.04%.

Take `CN1CC=C(c2cccn2C)CC1.Cl`: the Inhibition in the assay with Klebsiella pneumoniae is 8.46%; in the assay on Candida albicans, 3.38%; in the assay with Cryptococcus neoformans, -2.75%.

For the molecule `Cc1ccccc1C=C(C#N)C#N`, the Inhibition with Klebsiella pneumoniae was -3.33%; in the assay with Candida albicans it was -0.55%; in the assay with Cryptococcus neoformans it was -4.61%.

On to `COc1ccc(C=C(C#N)C#N)cc1OC`, for which the Inhibition in the assay on Klebsiella pneumoniae is 6.42%; with Candida albicans it was 0.87%; with Cryptococcus neoformans it was -1.94%.

Take `Nc1c2c(nc3ccccc13)CCN(Cc1ccccc1)C2`: the Inhibition in the assay with Klebsiella pneumoniae is 4.75%; in the assay with Candida albicans, -0.35%; in the assay on Cryptococcus neoformans it was -78.39%.

For the molecule `[N-]=[N+]=NCC(=O)c1ccc(Br)cc1`, the Inhibition in the assay with Klebsiella pneumoniae was 7.99%; in the assay on Candida albicans, 3.1%; in the assay on Cryptococcus neoformans it was -9.49%.

Turning to `OCC(Cc1cnc[nH]1)NCc1ccccc1` (configuration not stated), the Inhibition in the assay with Klebsiella pneumoniae worked out at 4.01%; with Candida albicans, 0.31%; in the assay with Cryptococcus neoformans it was 1.68%.

Take `Cc1nc(N)c(C#N)cc1C(=O)O`: the Inhibition in the assay on Klebsiella pneumoniae is -3.56%; in the assay with Candida albicans it was 1.23%; in the assay with Cryptococcus neoformans, -34.98%.

For the molecule `CN(C)C(=O)Oc1ccc(CCl)c2cccnc12`, the Inhibition in the assay on Klebsiella pneumoniae was 13.45%; in the assay with Candida albicans, 4.55%; with Cryptococcus neoformans, -46.72%.

`C#CCN(C)Cc1cc2cc(OC(=O)N(C)C)ccc2n1C`: the Inhibition with Klebsiella pneumoniae was -2.9%; in the assay on Candida albicans it was 3.66%; with Cryptococcus neoformans, -26.57%.

As for `C#CCN1CCc2nc3nc(Cl)c(C#N)cc3c(N)c2C1`, the Inhibition with Klebsiella pneumoniae is 7.38%; with Candida albicans, 0.36%; with Cryptococcus neoformans, -89.58%.

Consider `Nc1c2c(nc3c1C(c1ccccc1)CC(=O)N3)CCCC2` (configuration not stated), for which the Inhibition in the assay with Klebsiella pneumoniae was 11.64%; with Candida albicans, 1%; in the assay with Cryptococcus neoformans, -63.29%.

`N#CCC(=O)c1ccccc1`: the Inhibition is 12.74% with Klebsiella pneumoniae, 10.4% in the assay with Candida albicans and -3.25% in the assay with Cryptococcus neoformans.

With `CCOC(=O)c1cn(Cc2ccccc2)c2ccccc12`, the values for the Inhibition in the assay on Klebsiella pneumoniae, in the assay on Candida albicans and with Cryptococcus neoformans were 3.42%, -1.33% and -2.24%, respectively.

Regarding `Cl.ClCCN1CCCCC1`, the Inhibition in the assay with Klebsiella pneumoniae was 11.31%; with Candida albicans, 4.96%; with Cryptococcus neoformans it was -9.27%.

In the case of `N#CC(C#N)=Cc1ccc(Cl)cc1`, the Inhibition is 17.25% in the assay with Klebsiella pneumoniae, 0.02% in the assay with Candida albicans and -1.11% in the assay with Cryptococcus neoformans.

Regarding `C#CCN1CCc2nc3ncccc3c(N)c2C1.Cl`, the Inhibition in the assay with Klebsiella pneumoniae is 8.58%; with Candida albicans it was 2.69%; with Cryptococcus neoformans, -56.71%.

As to `CC1CC(=O)Nc2nc3c(c(N)c21)CCCC3` (configuration not stated), the Inhibition was 14.16% with Klebsiella pneumoniae, 2.93% in the assay on Candida albicans and -54.55% with Cryptococcus neoformans.

`CN1CC=C(c2cccn2C)CC1`: the Inhibition is 7.84% with Klebsiella pneumoniae, 3.67% with Candida albicans and -4.6% with Cryptococcus neoformans.

In the case of `C#CCN1CCc2nc3nc(OC)c(C#N)cc3c(N)c2C1`, the Inhibition in the assay on Klebsiella pneumoniae was 9.96%; with Candida albicans, 0.5%; in the assay on Cryptococcus neoformans, -73.36%.

Take `COc1cc(C2C(C#N)=C(N)Oc3c2ccc2ccccc32)cc(OC)c1OC` (configuration not stated): the Inhibition with Klebsiella pneumoniae was 3.14%; in the assay on Candida albicans it was -0.44%; in the assay with Cryptococcus neoformans, -3.68%.

As to `C#CCN1CCc2nc(N)c(C#N)c(-c3ccccc3)c2C1`, the Inhibition is 13.26% and 8.28% with Klebsiella pneumoniae (32 ug/mL); 1.84% and 1.59% with Candida albicans; -44.69% and -39.47% in the assay with Cryptococcus neoformans (32 ug/mL).

On to `Cl.ClCCN1CCCC1`, for which the Inhibition in the assay on Klebsiella pneumoniae was 3.45%; in the assay on Candida albicans, 5.34%; with Cryptococcus neoformans, -1.83%.

Regarding `NNC(=O)c1cccnc1` [NICOTINIC ACID HYDRAZIDE], the Inhibition with Klebsiella pneumoniae is 3.91%; in the assay on Candida albicans, 1.56%; in the assay on Cryptococcus neoformans, -4.91%.

For `CCOC(=O)C1=C(OC)OC(=O)CC1c1ccccc1` (configuration not stated), the Inhibition was 18.96% in the assay with Klebsiella pneumoniae, 1.67% with Candida albicans and -58.88% in the assay with Cryptococcus neoformans.

For `CCOc1nc2nc(C)c(C(=O)O)cc2c(-c2ccccc2)c1C#N`, the Inhibition in the assay on Klebsiella pneumoniae is 7.3%; with Candida albicans it was 1.34%; with Cryptococcus neoformans, -54.07%.

In the case of `C#CCN(C)Cc1cc2cc(OCCCC3CCN(Cc4ccc(OC(=O)N(C)C)c5ncccc45)CC3)ccc2n1C`, the Inhibition with Klebsiella pneumoniae is 4.78%; in the assay on Candida albicans, 5.51%; in the assay with Cryptococcus neoformans, -77.63%.

Consider `O=C(CBr)NCc1ccccc1`, for which the Inhibition turned out to be 15.98% in the assay with Klebsiella pneumoniae, 10.2% with Candida albicans and 6.35% in the assay on Cryptococcus neoformans.

In the case of `CCOC(=O)C1=C(C)OC(=O)CC1c1ccccc1` (configuration not stated), the Inhibition with Klebsiella pneumoniae was 8.11%; with Candida albicans, 4.72%; in the assay on Cryptococcus neoformans it was -25.58%.

Regarding `N#Cc1cc(C#N)c(N2C3CCC2CC3)nc1N`, the Inhibition is -5.68% with Klebsiella pneumoniae, 3.02% with Candida albicans and -1.32% with Cryptococcus neoformans.

Take `C#CCN(C)Cc1cc2cc(OCc3ccc(OC(=O)N(C)C)c4ncccc34)ccc2n1C`: the Inhibition in the assay on Klebsiella pneumoniae is -0.57%; in the assay on Candida albicans it was 1.92%; with Cryptococcus neoformans, -64.25%.

Consider `NNC(=O)c1cn(Cc2ccccc2)c2ccccc12`, for which the Inhibition amounted to 10.74% in the assay with Klebsiella pneumoniae, 0.77% in the assay with Candida albicans and 3.84% with Cryptococcus neoformans.
